Reference: PubChem BioAssay AID493087 (The Scripps Research Institute Molecular Screening Center, 2011)
The whole screen tested about 340,000 compounds, of which about 240 (0.071%) were called active. Many of the other results were omitted from the sample, so actives are more common in it than they were. A number with no mark means an inactive call.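 How the source made its calls: active means activation above the mean of all tested compounds plus 3 SD, set per screening campaign (cut at about 17% in these data); inactive means the rest.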

Biological target: Insulin-degrading enzyme (Homo sapiens) (UniProt P14735)
Experiment: human IDE activators in live cells, primary screen, fluorescence polarization, HEK cells, FAbeta-B substrate (AID 493087)
Settings: FAbeta-B cleavage, at 5.96 µM, stronger effect = higher value, 0% vehicle, 100% cell-free pure enzyme wells

Chain of Insulin-degrading enzyme (Homo sapiens) (P14735 whole entry, looked up): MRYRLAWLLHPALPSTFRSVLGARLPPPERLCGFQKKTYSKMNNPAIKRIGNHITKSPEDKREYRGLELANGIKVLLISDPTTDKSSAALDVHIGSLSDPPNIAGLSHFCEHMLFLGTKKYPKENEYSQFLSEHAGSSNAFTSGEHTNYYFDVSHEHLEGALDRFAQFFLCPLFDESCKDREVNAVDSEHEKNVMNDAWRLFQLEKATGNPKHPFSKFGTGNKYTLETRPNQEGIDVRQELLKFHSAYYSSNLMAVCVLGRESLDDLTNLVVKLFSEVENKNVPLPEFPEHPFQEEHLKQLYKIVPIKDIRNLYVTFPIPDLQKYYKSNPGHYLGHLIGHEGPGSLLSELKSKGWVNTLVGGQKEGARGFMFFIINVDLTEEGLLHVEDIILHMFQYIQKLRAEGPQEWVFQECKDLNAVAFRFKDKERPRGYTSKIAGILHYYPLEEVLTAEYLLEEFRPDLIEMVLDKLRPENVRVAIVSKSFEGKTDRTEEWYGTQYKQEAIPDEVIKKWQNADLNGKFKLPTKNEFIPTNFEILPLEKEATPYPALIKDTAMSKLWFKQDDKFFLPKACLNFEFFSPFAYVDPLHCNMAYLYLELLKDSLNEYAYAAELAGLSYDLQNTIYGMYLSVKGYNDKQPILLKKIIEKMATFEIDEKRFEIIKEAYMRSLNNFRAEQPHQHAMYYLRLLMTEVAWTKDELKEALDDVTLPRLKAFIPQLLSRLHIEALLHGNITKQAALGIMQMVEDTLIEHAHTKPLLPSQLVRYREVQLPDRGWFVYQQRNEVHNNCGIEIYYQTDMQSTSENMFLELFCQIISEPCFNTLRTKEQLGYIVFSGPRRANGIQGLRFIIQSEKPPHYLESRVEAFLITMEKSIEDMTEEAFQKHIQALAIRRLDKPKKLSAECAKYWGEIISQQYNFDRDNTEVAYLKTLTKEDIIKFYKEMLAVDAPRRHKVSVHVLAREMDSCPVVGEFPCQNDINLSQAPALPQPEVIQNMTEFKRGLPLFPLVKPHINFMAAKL

In order of falling activation:
1. O=C(O)CCn1cc(/C=C/C(=O)c2ccc(Cl)cc2)c(-c2cccc(Br)c2)n1  7.16%
2. NC1=NOC(=O)C1C1CCCCC1 (stereo not drawn)  5.24%
3. COc1ccc(-n2ncc3c2CC(C)(C)CC3NC(=O)CCc2c(C)nn(C)c2C)cc1 (stereo not drawn)  5.01%
4. O=C(NCCCn1ccnc1)C(=O)NCC1OCCN1S(=O)(=O)c1cc(F)ccc1F (stereo not drawn)  4.73%
5. CCC(Cc1ccccc1)NS(=O)(=O)c1ccc2c(c1)NC(=O)CS2 (stereo not drawn)  4.18%
6. CC1=C(C)CC(C(=O)NNC(=O)c2csc3c2CCC(C(C)(C)C)C3)C(C(=O)O)C1 (stereo not drawn)  4.06%
7. COc1cc2c3c(c1)/C(=C1/SC(=S)NC1=O)C(=O)N3C(C)(C)C=C2C  3.91%
8. COC(=O)c1sc2[nH]c(=S)n(N)c(=O)c2c1C  3.84%
9. COc1ccc([C@H]2CC(=O)C=C(/C=C/c3ccc(Cl)cc3)C2)cc1  3.83%
10. COC(=O)Nc1ccc(S(=O)(=O)N(C)CC(F)(F)C(F)F)cc1  3.58%
11. COc1ccc(CCNC(=O)COC(=O)C2CC2C)cc1 (stereo not drawn)  3.39%
12. CC12CCCCC1=CC(=O)CC2 (stereo not drawn)  3.28%
13. c1ccc2c(c1)CCc1snnc1-2  2.79%
14. CN1CCC(=NNC(=O)CN(c2cccc(Cl)c2)S(C)(=O)=O)CC1  2.41%
15. Cc1ccc(S(=O)(=O)N2CC(C)N(S(C)(=O)=O)C2)cc1 (stereo not drawn)  2.36%
16. O=C(CCC(=O)N1CCN(S(=O)(=O)c2ccc(Cl)cc2)CC1)NCc1cccc(C(F)(F)F)c1  2.14%
17. O=C(CN1C(=O)NC(Cc2ccccc2)(Cc2ccccc2)C1=O)NCC1CCCCC1  2.02%
18. CCC1CCCCN1C(=S)Nc1ccc(C(C)=O)cc1 (stereo not drawn)  1.79%
19. COc1ccc(C(=O)NCCn2nc(C)cc2C)cc1OC1CCN(C(C)=O)CC1  1.62%
20. Cc1cc(C)n2nc(C(=O)Nc3cccc(S(=O)(=O)N4CCOCC4)c3)nc2n1  1.61%
21. N#C/C(=C/c1cccc([N+](=O)[O-])c1)c1nnc2n1CCCCC2  1.53%
22. Cc1ccc(S(=O)(=O)N(C)CC(=O)NCC(c2ccc(F)cc2)N2CCOCC2)cc1 (stereo not drawn)  1.51%
23. CCOC(=O)c1cc2c(=O)n3ccccc3nc2n(CC(C)C)c1=NC(=O)c1c(-c2c(F)cccc2Cl)noc1C  1.41%
24. O=C(CN1C(=O)CC(c2ccccc2)=Nc2ccccc21)NC1CCCCC1  1.38%
25. COc1ccc(-c2c(-c3cc(OC)cc(OC)c3)n(C)c3ccc(-c4ccn[nH]4)cc23)cc1  1.2%
26. COCC1CCN(C(=O)CCc2nnc(C3(c4ccc(Cl)cc4)CCC3)o2)C1 (stereo not drawn)  0.92%
27. O=C(NCCCN1CCOCC1)c1ccc2c(c1)N(Cc1cccc(F)c1)C(=O)c1ccccc1S2  0.8%
28. CCS(=O)(=O)c1ccc(O)c(NC(=O)COc2ccc(Cl)cc2)c1  0.73%
29. COc1ccc(C(=O)Nc2cc(C)ccc2NC(=O)COc2ccccc2)cc1  0.16%
30. CC1(C)CC(N2CCN(C(c3ccccc3)c3ccccc3)CC2)=CC(=[N+]2CCCCC2)C1  0.04%
31. CN1CCN(CCCNC(=O)c2ccc(/C=C3\Oc4ccccc4N(Cc4ccc(Cl)cc4)C3=O)cc2)CC1  -0.17%
32. O=c1nc(N2CCOCC2)nc2n1CCO2  -0.31%
33. O=C(CCCCCCCC(=O)N1CCCCC1)N1CCCCC1  -0.9%
34. Cc1ccc(CNC(=O)C2CCN(S(=O)(=O)c3ccc4nc5c(c(C(=O)O)c4c3)CC(C)CC5)CC2)cc1 (stereo not drawn)  -1.27%
35. O=C(CSc1nc2nccnc2c(=O)n1Cc1cccs1)Nc1ccccc1F  -1.39%
36. COCc1cc(C)n(CC(=O)NCC2CCCO2)c(=O)c1C#N (stereo not drawn)  -1.81%
37. Cc1ccc(-c2nc(COC(=O)c3c(C)noc3C)cs2)cc1  -2.15%
38. CCSc1nc(=S)n(CC)c(C)c1C(C)=O  -2.33%
39. CCc1cc(=O)oc2cc(OCC(=O)N3CCCc4ccccc43)ccc12  -2.67%
40. Oc1c(CN2CCOCC2)ccc(CN2CCOCC2)c1O  -3.83%
41. COc1cc2[nH]c(O)c(C=O)c2cc1OC  -5.21%
42. Cc1ccc(S(=O)(=O)/N=C(\CN2CCOCC2)N2CCOCC2)cc1  -5.66%
43. O=C(O)c1ccc(S(=O)(=O)N2CCC(Cc3ccccc3)CC2)cc1  -5.76%
44. Brc1ccc(/C=N/N2CCN(C3c4ccccc4-c4ccccc43)CC2)s1  -7.03%
45. Cn1nccc1C(=O)N1CCCC(C(=O)c2ccc(Oc3ccccc3)cc2)C1 (stereo not drawn)  -8.2%
46. CCc1ccc(C(=O)NNC(=O)C2CCN(c3ncnc4sc(C)c(C)c34)CC2)cc1  -11.5%

With `CCN1CCN(CCNC(=O)c2ccc(/C=C3/Sc4ccccc4N(Cc4cccc(C)c4)C3=O)cc2)CC1` the activation was 24.8% (active).
In the case of `Cc1ccc(O)c(NC(=S)NC(=O)COc2ccc(Br)cc2)c1`, the activation is reported as 18.1% (active).
